This is part of a sample that, as a whole, favours compounds with a hit. Of some 83,000 tested, about 20% had one in any assay.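 A percent growth of 40 corresponds to 60% growth inhibition; 0 means no net growth; -100 means all cells died. Active threshold: below 10.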 Calls of active or inactive are those of the source.
Legend:
Test in all cases: NCI-60 one-dose screen, 48 h (100 = growth as untreated, 0 = no growth, -100 = all killed)
NCI-H23 lung = conditions: 10 µM unless noted
NCI-H226 lung = conditions: 10 µM unless noted
NCI-H322M lung = conditions: 10 µM unless noted
HOP-62 NSCLC = conditions: 10 µM unless noted
NCI-H460 lung = conditions: 10 µM unless noted
HOP-92 NSCLC = conditions: 10 µM unless noted
NCI-H522 lung = conditions: 10 µM unless noted
A549/ATCC NSCLC = conditions: 10 µM unless noted
786-0 renal = conditions: 10 µM unless noted
COLO 205 colon = conditions: 10 µM unless noted
DU-145 prostate = conditions: 10 µM unless noted
K-562 leukemia = conditions: 10 µM unless noted
MALME-3M melanoma = conditions: 10 µM unless noted
MDA-MB-231 breast = conditions: 10 µM unless noted
RXF 393 renal = conditions: 10 µM unless noted
SF-268 CNS = conditions: 10 µM unless noted
SF-295 CNS = conditions: 10 µM unless noted
SF-539 CNS = conditions: 10 µM unless noted
UACC-257 melanoma = conditions: 10 µM

Measured: growth

ClC(Cl)c1nc(-c2cccs2)n2nc(-c3ccccc3)cc2n1
active: NCI-H23 lung 4.85% | NCI-H322M lung -28.8% | HOP-62 NSCLC -6.27% | NCI-H460 lung -40.1% | HOP-92 NSCLC -27.7% | A549/ATCC NSCLC -16.1% | COLO 205 colon -40.7% | DU-145 prostate -24.3% | MDA-MB-231 breast -26.9% | RXF 393 renal -73.2% | SF-268 CNS 6.38% | SF-295 CNS -27.6% | SF-539 CNS -44%
inactive: NCI-H226 lung 82.6% | NCI-H522 lung 75.1% | 786-0 renal 40.2% | K-562 leukemia 27.9% | MALME-3M melanoma 67.7% | UACC-257 melanoma 16.3%

CNC(=O)c1cc(Oc2ccc3nc(NC(=O)c4cc(C)cc(C)c4)sc3c2)ccn1
inactive: NCI-H23 lung 97.2% | NCI-H226 lung 75% | NCI-H322M lung 103% | HOP-62 NSCLC 98.6% | NCI-H460 lung 93.1% | NCI-H522 lung 84.2% | A549/ATCC NSCLC 89.7% | 786-0 renal 59% | COLO 205 colon 85.4% | DU-145 prostate 93.5% | K-562 leukemia 50% | MALME-3M melanoma 87.7% | MDA-MB-231 breast 84.6% | RXF 393 renal 69.2% | SF-268 CNS 82.4% | SF-295 CNS 65% | SF-539 CNS 85.6% | UACC-257 melanoma 89.1%
active: HOP-92 NSCLC 9.05%

NCCN1CCN(c2nc(-c3ccccc3)nc3nc(-c4ccccc4)oc23)CC1
active: NCI-H23 lung -42.7% | NCI-H226 lung -57.6% | NCI-H322M lung -41.4% | HOP-62 NSCLC 0.341% | NCI-H460 lung -67.7% | NCI-H522 lung -13.1% | A549/ATCC NSCLC -63.7% | 786-0 renal -83.3% | COLO 205 colon -44.7% | DU-145 prostate -79% | K-562 leukemia 6.56% | MALME-3M melanoma -68.8% | MDA-MB-231 breast -74.5% | SF-268 CNS -64.7% | SF-295 CNS -83.6% | SF-539 CNS -87.6%
inactive: HOP-92 NSCLC 58.9% | RXF 393 renal 49.6% | UACC-257 melanoma 93.4%

CN1C(=O)N(C)C2C1NN=c1s/c(=C\c3ccccn3)c(=O)n12 (configuration not stated)
inactive: NCI-H23 lung 99.1% | NCI-H226 lung 99.7% | NCI-H322M lung 99.6% | HOP-62 NSCLC 100% | NCI-H460 lung 108% | HOP-92 NSCLC 96.6% | NCI-H522 lung 93.4% | A549/ATCC NSCLC 99.8% | 786-0 renal 101% | COLO 205 colon 110% | DU-145 prostate 108% | K-562 leukemia 93.9% | MALME-3M melanoma 92.7% | MDA-MB-231 breast 98% | RXF 393 renal 102% | SF-268 CNS 99.9% | SF-295 CNS 99.8% | SF-539 CNS 96.3% | UACC-257 melanoma 96.4%

N=c1c2cc(-c3ccccc3)oc2ncn1/N=C/c1ccccc1
inactive: NCI-H23 lung 98.1% | NCI-H226 lung 98.9% | NCI-H322M lung 94.5% | HOP-62 NSCLC 87.4% | NCI-H460 lung 57.6% | HOP-92 NSCLC 92% | NCI-H522 lung 42.1% | A549/ATCC NSCLC 71.2% | 786-0 renal 78.6% | COLO 205 colon 88.1% | DU-145 prostate 96.7% | K-562 leukemia 27.6% | MALME-3M melanoma 48.9% | MDA-MB-231 breast 95.1% | RXF 393 renal 49.4% | SF-268 CNS 89% | SF-295 CNS 84.3% | SF-539 CNS 85.8% | UACC-257 melanoma 85.6%

Cc1cn(-c2cc(NC(=O)c3cncc(C#Cc4cnc5ccc(OCCCS(C)(=O)=O)nn45)c3)cc(C(F)(F)F)c2)cn1
active: NCI-H23 lung -5.32% | NCI-H226 lung 4.42% | HOP-92 NSCLC -34.5% | NCI-H522 lung 3.59% | COLO 205 colon -30.3% | RXF 393 renal -74.5% | SF-268 CNS -5.33% | SF-539 CNS 6.3%
inactive: NCI-H322M lung 24.4% | HOP-62 NSCLC 25.5% | NCI-H460 lung 18.6% | A549/ATCC NSCLC 48% | 786-0 renal 12.4% | DU-145 prostate 12.6% | K-562 leukemia 11% | MALME-3M melanoma 11.7% | MDA-MB-231 breast 14.4% | SF-295 CNS 54.6% | UACC-257 melanoma 64.4%

Cn1c(SC(C(=O)Nc2ccc(F)cc2)c2ccccc2)nc2ccccc2c1=O (configuration not stated)
inactive: NCI-H23 lung 103% | NCI-H226 lung 102% | NCI-H322M lung 111% | HOP-62 NSCLC 99.6% | NCI-H460 lung 112% | HOP-92 NSCLC 86.9% | NCI-H522 lung 93.1% | A549/ATCC NSCLC 99.1% | 786-0 renal 102% | COLO 205 colon 119% | DU-145 prostate 112% | K-562 leukemia 103% | MALME-3M melanoma 88% | MDA-MB-231 breast 99.4% | RXF 393 renal 117% | SF-268 CNS 106% | SF-295 CNS 98.2% | SF-539 CNS 96.1% | UACC-257 melanoma 95.6%

Oc1ccc(CSc2nnc(-c3ccc(Cl)cc3)o2)c2cccnc12
inactive: NCI-H23 lung 27.6% | NCI-H226 lung 60.2% | NCI-H322M lung 26.1% | HOP-62 NSCLC 21.5% | HOP-92 NSCLC 21.8% | NCI-H522 lung 32% | A549/ATCC NSCLC 19.6% | 786-0 renal 27.9% | COLO 205 colon 97.4% | DU-145 prostate 31.8% | K-562 leukemia 16.2% | MALME-3M melanoma 36.8% | MDA-MB-231 breast 52.1% | RXF 393 renal 52.2% | SF-268 CNS 24.2% | SF-539 CNS 17% | UACC-257 melanoma 18.8%
active: NCI-H460 lung 5.72% | SF-295 CNS 5.94%
